The entries come from a sample that favours hits as a whole.
Pf apPOL block = Pf-apPOL DNA polymerase inhibition; inhibition, % at 10 µM; Recombinant Pf-apPOL, molecular beacon fluorescence, 1.5 h; 210,000 compounds, 0.25% hits
mHTT-CaM PPI inh = disrupts binding of mutant huntingtin to calmodulin; P42858; AlphaScreen His-mHTT/GST-CaM binding, luminescence; inhibition, % at 15 µM; 190,000 compounds, 3.6% hits; AID 1671202
Target sequence (P42858 whole entry, looked up, change not shown): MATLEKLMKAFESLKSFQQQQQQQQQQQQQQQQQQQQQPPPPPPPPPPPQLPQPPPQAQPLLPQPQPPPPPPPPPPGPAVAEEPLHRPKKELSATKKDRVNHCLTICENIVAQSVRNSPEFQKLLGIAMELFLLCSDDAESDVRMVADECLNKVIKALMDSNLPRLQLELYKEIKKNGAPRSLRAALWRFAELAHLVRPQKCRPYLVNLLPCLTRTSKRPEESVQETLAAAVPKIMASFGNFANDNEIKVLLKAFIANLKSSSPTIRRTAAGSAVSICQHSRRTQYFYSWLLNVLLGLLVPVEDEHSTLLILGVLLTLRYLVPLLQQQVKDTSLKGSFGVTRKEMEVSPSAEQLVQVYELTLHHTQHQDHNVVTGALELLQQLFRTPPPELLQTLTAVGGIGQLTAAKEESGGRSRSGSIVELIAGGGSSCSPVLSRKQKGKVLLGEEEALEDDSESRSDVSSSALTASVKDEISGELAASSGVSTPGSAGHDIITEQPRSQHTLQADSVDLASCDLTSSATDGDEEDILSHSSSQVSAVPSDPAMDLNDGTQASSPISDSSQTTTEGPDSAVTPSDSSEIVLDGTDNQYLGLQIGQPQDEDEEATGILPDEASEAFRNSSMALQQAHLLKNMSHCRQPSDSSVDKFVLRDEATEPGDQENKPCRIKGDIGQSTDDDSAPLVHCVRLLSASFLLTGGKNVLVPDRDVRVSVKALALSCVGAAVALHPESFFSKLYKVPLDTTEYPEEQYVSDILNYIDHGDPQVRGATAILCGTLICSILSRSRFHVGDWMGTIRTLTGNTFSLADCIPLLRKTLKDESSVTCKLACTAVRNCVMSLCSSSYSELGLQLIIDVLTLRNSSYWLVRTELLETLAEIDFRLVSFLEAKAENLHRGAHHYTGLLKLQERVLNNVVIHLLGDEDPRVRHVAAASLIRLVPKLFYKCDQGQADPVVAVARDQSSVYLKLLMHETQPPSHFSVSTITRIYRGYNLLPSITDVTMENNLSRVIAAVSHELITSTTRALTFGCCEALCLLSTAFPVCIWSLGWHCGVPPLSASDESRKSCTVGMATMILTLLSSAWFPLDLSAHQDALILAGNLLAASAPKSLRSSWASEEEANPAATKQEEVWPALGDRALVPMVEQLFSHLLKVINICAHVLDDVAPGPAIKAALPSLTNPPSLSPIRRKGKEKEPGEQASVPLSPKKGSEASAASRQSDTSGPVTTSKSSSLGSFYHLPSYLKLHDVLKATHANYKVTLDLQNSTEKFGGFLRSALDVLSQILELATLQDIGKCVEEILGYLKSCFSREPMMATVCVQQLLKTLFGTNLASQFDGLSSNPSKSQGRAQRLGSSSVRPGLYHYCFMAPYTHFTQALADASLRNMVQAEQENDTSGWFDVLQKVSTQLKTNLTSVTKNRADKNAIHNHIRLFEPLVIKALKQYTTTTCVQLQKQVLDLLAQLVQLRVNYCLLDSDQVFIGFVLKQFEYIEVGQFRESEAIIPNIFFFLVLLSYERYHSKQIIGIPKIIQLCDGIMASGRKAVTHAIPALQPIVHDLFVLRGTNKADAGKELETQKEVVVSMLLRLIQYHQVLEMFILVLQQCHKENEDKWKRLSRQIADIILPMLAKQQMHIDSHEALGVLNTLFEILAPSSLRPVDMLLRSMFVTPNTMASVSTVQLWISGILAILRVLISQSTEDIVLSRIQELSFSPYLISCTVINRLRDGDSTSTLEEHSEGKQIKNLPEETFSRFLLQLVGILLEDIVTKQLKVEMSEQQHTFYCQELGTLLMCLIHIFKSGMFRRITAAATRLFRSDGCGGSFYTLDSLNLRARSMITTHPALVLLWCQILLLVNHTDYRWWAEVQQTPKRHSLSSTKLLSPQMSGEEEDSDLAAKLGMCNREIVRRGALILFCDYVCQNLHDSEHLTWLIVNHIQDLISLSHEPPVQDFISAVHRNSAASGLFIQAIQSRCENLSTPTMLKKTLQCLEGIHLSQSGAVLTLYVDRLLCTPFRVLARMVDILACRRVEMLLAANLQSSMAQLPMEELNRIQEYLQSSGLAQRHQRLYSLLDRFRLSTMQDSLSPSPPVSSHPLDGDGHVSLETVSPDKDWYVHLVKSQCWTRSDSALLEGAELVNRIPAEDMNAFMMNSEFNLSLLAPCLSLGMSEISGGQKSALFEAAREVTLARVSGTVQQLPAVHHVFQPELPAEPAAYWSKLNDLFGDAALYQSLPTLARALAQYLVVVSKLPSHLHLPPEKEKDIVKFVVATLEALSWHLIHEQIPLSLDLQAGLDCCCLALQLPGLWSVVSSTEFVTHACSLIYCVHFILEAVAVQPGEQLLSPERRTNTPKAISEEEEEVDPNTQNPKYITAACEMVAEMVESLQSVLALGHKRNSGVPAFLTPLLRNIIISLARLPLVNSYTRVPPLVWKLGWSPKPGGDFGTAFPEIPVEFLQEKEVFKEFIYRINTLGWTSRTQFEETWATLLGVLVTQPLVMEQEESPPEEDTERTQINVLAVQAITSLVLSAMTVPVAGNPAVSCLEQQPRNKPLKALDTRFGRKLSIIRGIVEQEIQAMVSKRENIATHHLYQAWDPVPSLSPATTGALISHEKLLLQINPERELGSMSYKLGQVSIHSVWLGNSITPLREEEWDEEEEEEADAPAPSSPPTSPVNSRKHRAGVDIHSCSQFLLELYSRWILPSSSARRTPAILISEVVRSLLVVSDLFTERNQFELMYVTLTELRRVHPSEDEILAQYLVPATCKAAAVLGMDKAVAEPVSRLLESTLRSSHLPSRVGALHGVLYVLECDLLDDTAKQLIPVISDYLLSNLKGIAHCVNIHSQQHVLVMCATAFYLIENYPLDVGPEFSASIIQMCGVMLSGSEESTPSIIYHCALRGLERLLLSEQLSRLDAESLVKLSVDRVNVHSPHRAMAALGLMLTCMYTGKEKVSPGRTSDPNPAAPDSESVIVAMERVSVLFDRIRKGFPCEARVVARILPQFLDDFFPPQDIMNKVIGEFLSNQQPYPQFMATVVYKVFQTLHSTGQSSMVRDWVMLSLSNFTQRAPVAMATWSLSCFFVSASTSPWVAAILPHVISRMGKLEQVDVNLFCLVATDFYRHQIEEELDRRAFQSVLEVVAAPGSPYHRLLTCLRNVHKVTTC
Large screens that a line does not name were inactive. Cut-off read from the data, not from the text of the source: active = inhibition above about 50%; inactive = the rest.

CCN1CCn2c(nc3cc(C(=O)NCc4ccc(C)cc4)ccc32)C1=O	none
CCC(=O)N1CCN(c2nc(C)nc(C(C)C)c2Cc2c(F)cccc2Cl)CC1	none
COCCn1cc2c3c(cccc31)CN(C(=O)CCCc1ccccc1)CC2	mHTT-CaM PPI inh 91
COc1ccc(NC(=O)c2ccc([N+](=O)[O-])c(C)c2)cc1Cl	none
COc1ccc(CCC(=O)NCC2COC3(CCCC3)O2)cc1 (stereo unspecified)	none
O=C(C=Cc1ccc2c(c1)OCCCO2)c1cc([N+](=O)[O-])ccc1O	none
NC#Cc1cnn(-c2ccccc2)n1	none (no result: Pf apPOL block)
CC1CCN(C(=O)C2c3ccccc3CCN2CC(=O)NCC2CCCCC2)CC1 (stereo unspecified)	none
CC[C@@H]1C(c2cccc(C)c2)=NN(c2ccc(Br)cc2)[C@H]1C(=O)N1CCOC1=O	mHTT-CaM PPI inh 66
CC(=O)Oc1ccccc1C(=CC=C(c1ccccc1)c1ccccc1)N1CCCCC1	none (no result: mHTT-CaM PPI inh)
CN(C)c1ccc(C2C(C#N)=C(N)N(c3ccc(Br)cc3)C3=C2C(=O)CCC3)cc1 (stereo unspecified)	mHTT-CaM PPI inh 100
CCC(C)C(=O)N1CCCN(C2=NS(=O)(=O)C(c3ccccc3)=C2C)CC1 (stereo unspecified)	none
N#Cc1c(-c2ccccc2)cc(-c2cccs2)nc1Br	none
Cc1c(Cc2ccccc2)[nH]c2ccccc12	mHTT-CaM PPI inh 100
COCC1CCN(C(=O)CCC2CCN(c3cc(NC4CC4)ncn3)CC2)CC1	none
CCCNC(=O)c1ccc2ncnc(N3CCCC3)c2c1	none
Cc1c(C(=O)Nc2ccccn2)sc2nc(-c3ccccc3)cn12	none
Cn1nc(-c2nc(C3CC3)no2)c2c1CCN(C(=O)c1ccc(Br)cc1)C2	none
Cc1cc(C)c(S(=O)(=O)Nc2ncccn2)c(C)c1	none
CCOc1ccc(CCNC(=O)CCS(=O)(=O)Cc2cccc(Cl)c2)cc1OCC	none
Cc1ccc(S(=O)(=O)c2nc(-c3ccc(Br)cc3)oc2N2CCOCC2)cc1	none
O=C(c1ccc2c(c1)C1C=CCC1C(c1ccc([N+](=O)[O-])cc1)N2)N1CCOCC1 (stereo unspecified)	mHTT-CaM PPI inh 70
CCOc1ccc(N=C(NN)c2ccc3ccccc3n2)cc1	mHTT-CaM PPI inh 56
COc1ccccc1-c1nnc(NC(=O)C2CC(=O)N(c3ccc(F)cc3)C2)o1 (stereo unspecified)	none
Cc1cc(NC(=O)C2CCc3sc(C(=O)N4CCOCC4)cc3C2)ccc1Cl (stereo unspecified)	none
COc1ccc(NC(=O)C2CCN(C(=O)c3ccccc3C)CC2)cc1	none
O=C1C(=Cc2ccc3c(c2)OCO3)Oc2c1ccc1c2CN(Cc2ccccn2)CO1	mHTT-CaM PPI inh 100.2
O=c1nc(/C=C/c2ccc(Br)cc2)cc(/C=C/c2ccc(Br)cc2)[nH]1	none (no result: Pf apPOL block)
COc1ccc(NC(=O)c2c(NC(=O)CNCCO)sc3c2CCC3)cc1	mHTT-CaM PPI inh 62
COc1ccc(C2CC(c3ccc(Br)cc3)Nc3ncnn32)c(OC)c1OC (stereo unspecified)	mHTT-CaM PPI inh 57
Cc1nc(C)c(-c2nnc(NC(=O)C3CC(=O)N(c4ccc(F)cc4)C3)o2)s1 (stereo unspecified)	mHTT-CaM PPI inh 96.8
O=C(CSc1n[nH]c(-c2ccncc2)n1)c1ccc(F)cc1	none
O=C1[C@H](Cc2ccccc2)NCCCC[C@@H](c2ccc(Cl)cc2)N1Cc1ccccc1	mHTT-CaM PPI inh 91
O[C@H]1CN(CC2CCCCC2)[C@@H](c2ccc(Cl)cc2)C[C@@H]1n1cc(C2CC2)nn1	mHTT-CaM PPI inh 54
COc1ccc(C2=N/C(=C\c3ccc(OC)cc3OC)C(=O)O2)c(Cl)c1	none
CC(=O)N1c2c(cc(Br)cc2S(=O)(=O)Nc2cccc(C(F)(F)F)c2)CC1C (stereo unspecified)	none
CSc1cccc(NC(=O)CN2CCC3(CC2)N=C(c2ccc(C)cc2)C(=O)N3)c1	none
C=CCN(C)C(=O)c1ccc2c(c1)N(C)C(C)CO2 (stereo unspecified)	none
COc1ccc(C)cc1NC(=O)C1CCCN(c2cnn(C)c(=O)c2)C1 (stereo unspecified)	mHTT-CaM PPI inh 53
COc1ccc(C2CC(c3cc(Cl)ccc3O)=NC3(CCN(C(C)=O)CC3)N2)cc1 (stereo unspecified)	mHTT-CaM PPI inh 100
COc1cc(NS(=O)(=O)c2ccc(NC(=O)c3cccc(Cl)c3)cc2)nc(OC)n1	none
CCCn1c(=O)c(N2CCC(NC(=O)Nc3ccccc3C)CC2)nc2ccccc21	none
CCOC(=O)COc1ccc2c(c1)OC(=Cc1ccc3c(c1)OCO3)C2=O	none
Cc1cccc(OCC(=O)N2CSCC2C(=O)NCCc2cscn2)c1 (stereo unspecified)	none
Cc1ccc(S(=O)(=O)N2CCC(n3cnc4ccc(F)cc4c3=O)CC2)cc1C	none
Cc1ccc2c(c1)/C(=C/c1nc3ccccc3c(=O)n1-c1ccccc1[N+](=O)[O-])C(=O)N2	mHTT-CaM PPI inh 86
Brc1csc(CN2CCc3nc(N4CCCC4)ncc3C2)c1	mHTT-CaM PPI inh 99
COc1ccccc1C1CC(c2ccc(Cl)c(Cl)c2)Nc2nc(N)nn21 (stereo unspecified)	mHTT-CaM PPI inh 99
O=C(O)C(Cc1ccc([N+](=O)[O-])cc1)NS(=O)(=O)c1ccccc1 (stereo unspecified)	none (no result: mHTT-CaM PPI inh)
CCOc1ccccc1NC(=O)c1c[nH]c(=O)n(-c2ccc(F)cc2)c1=O	mHTT-CaM PPI inh 72
CC1c2cccn2CCN1C(=O)Nc1ccc(F)c(Cl)c1 (stereo unspecified)	none

Screening results: PubChem, University of Kansas High Throughput Screening Laboratory
